# Experimental data: PubChem BioAssay (NCATS)
# Unmarked numbers belong to inactive results. Records with an inconclusive call do not appear. Entries that show only a call come without a potency. Activity calls are given as the source filed them. Unless noted, calls come from the whole dose curve; as a rule, active = well fitted curve in the direction sought with a large enough effect; inconclusive = small, poorly fitted or top-dose-only effect, or another doubt; inactive = no such curve, though single readings can be large; an effect the other way counts as inactive or inconclusive.
# Tests used:
# [1] = molecular target: Cytochrome P450 3A4 (Homo sapiens) (UniProt P08684); assay: qHTS Assay for Inhibitors and Substrates of Cytochrome P450 3A4 (AID 884); note: nearly all actives have a fitted effect of over 50% in size; note: potency is the fitted concentration of half-maximal effect
# Outline: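 20 nM human CYP3A4 with 25 uM Luciferin-PPXE (at KM) in 200 mM KPO4, preincubated 10 min with compound; NADPH regeneration started a 60 min RT reaction. Luciferin detected by luminescence, normalized to 57 uM ketoconazole as full inhibition.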
# [2] = qHTS Assay for Identification of Small Molecule Agonists for Hypoxia Response Element Signaling Pathway (AID 914; active = well fitted activation curve with a large enough effect in the signal ratio, with a control signal flat, not every such curve was filed as active; the % refers to the signal ratio; note: potency is the fitted concentration of half-maximal effect); settings: ME-180 (cervical carcinoma) HRE-bla reporter, beta-lactamase ratio, CoCl2, 17 h; activation: active compounds read high
# Outline: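 AC50 values come from titration-series %Activity, taken as the 460/530nm ratio of CCF4 fluorescence (excitation 405nm). CellSensor HRE-bla ME-180 cells were treated 17 hours at 37 C with compound plus an EC50 level of CoCl2.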
# [3] = molecular target: Lysosomal acid glucosylceramidase (Homo sapiens) (UniProt P04062); assay: Glucocerebrosidase-p2 (AID 348; in the data active = potency below about 10 µM; note: potency is the fitted concentration of half-maximal effect); settings: purified GBA, blue fluorogenic substrate, 40 min
# Outline: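 Compounds titrated from 0.6 nM upwards against 0.2 nM enzyme in pH 5.9 citric acid/KH2PO4, taurocholate, tween-20; blue fluorogenic substrate 80 uM, 40 min room temperature, stopped and read Ex 365/Em 440 for AC50.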
# [4] = molecular target: ATP-dependent 6-phosphofructokinase (Trypanosoma brucei brucei) (UniProt O15648); assay: qHTS Assay to Find Inhibitors of T. brucei phosphofructokinase: hit validation (AID 492961);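 note: luminescence reports ADP formed as PFK phosphorylates fructose-6-phosphate with ATP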
# Outline: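 In this biochemical qHTS validation, titrated compounds were tested against 1.25 nM PFK with 0.1 mM ATP and 0.5 mM F6P. Percent activity came from controls lacking or containing enzyme.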
# [5] = qHTS profiling for inhibitors of Plasmodium falciparum proliferation (AID 504749); note: nearly all actives have a fitted effect of over 60% in size; note: potency is the fitted concentration of half-maximal effect; settings: P. falciparum in erythrocytes, SYBR Green DNA, 72 h
# Outline: (§1)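 Infected RBCs, 0.3% parasitemia/2.5% Hct final; cpd 72 h, 37 C, 5% CO2; lysis buffer with saponin/triton/SYBR Green I, o/n RT dark; FI 485/535; norm. to artemisinin (0.29 uM) and DMSO.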
# AS120 = assay: as above; settings: P. falciparum in erythrocytes, SYBR Green DNA, 72 h; series mostly up to 28.7 µM
# Outline: as §1
# ATS189 = assay: as above; settings: P. falciparum in erythrocytes, SYBR Green DNA, 72 h; series mostly up to 28.7 µM
# Outline: as §1
# CP185 = assay: as above; settings: P. falciparum in erythrocytes, SYBR Green DNA, 72 h; series mostly up to 28.7 µM
# Outline: as §1
# CP191 = assay: as above; settings: P. falciparum in erythrocytes, SYBR Green DNA, 72 h; series mostly up to 28.7 µM
# Outline: as §1
# CP192 = assay: as above; settings: P. falciparum in erythrocytes, SYBR Green DNA, 72 h; series mostly up to 28.7 µM
# Outline: as §1
# CP201 = assay: as above; settings: P. falciparum in erythrocytes, SYBR Green DNA, 72 h; series mostly up to 28.7 µM
# Outline: as §1
# CP247 = assay: as above; settings: P. falciparum in erythrocytes, SYBR Green DNA, 72 h; series mostly up to 28.7 µM
# Outline: as §1
# DFO2036 = assay: as above; settings: P. falciparum in erythrocytes, SYBR Green DNA, 72 h; series mostly up to 28.7 µM
# Outline: as §1
# DIV30 = assay: as above; settings: P. falciparum in erythrocytes, SYBR Green DNA, 72 h; series mostly up to 28.7 µM
# Outline: as §1
# P94_40 = assay: as above; settings: P. falciparum in erythrocytes, SYBR Green DNA, 72 h; series mostly up to 28.7 µM
# Outline: as §1
# PC49 = assay: as above; settings: P. falciparum in erythrocytes, SYBR Green DNA, 72 h; series mostly up to 28.7 µM
# Outline: as §1
# TAB113 = assay: as above; settings: P. falciparum in erythrocytes, SYBR Green DNA, 72 h; series mostly up to 28.7 µM
# Outline: as §1
# W2 = assay: as above; settings: P. falciparum in erythrocytes, SYBR Green DNA, 72 h; series mostly up to 28.7 µM
# Outline: as §1
# [6] = molecular target: Cytochrome P450 2C9 (Homo sapiens) (UniProt P11712); assay: qHTS Assay for Inhibitors and Substrates of Cytochrome P450 2C9 (AID 883); note: nearly all actives have a fitted effect of over 60% in size; note: potency is the fitted concentration of half-maximal effect
# Outline: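 Inhibition of CYP2C9 is scored as loss of luminescence, with 57uM sulphaphenazole defining 100% inhibition. Substrate Luciferin-H is used at 100uM, equal to its KM; enzyme at 10nM in 25mM KPO4, 60 min at 37C with NADPH regeneration.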
# [7] = qHTS Assay for Identification of Small Molecule Antagonists for Thrombopoietin (TPO) Signaling Pathway (AID 918); settings: TPO-dependent cell signaling reporter, antagonist mode; note: potency is the fitted concentration of half-maximal effect; nearly all actives have a fitted effect of over 60% in size
# Outline: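 Ba/F3 (murine, hTPO-R, GPIIb-luc reporter); overnight IL-3 withdrawal; cpd + TPO 26 pM final (EC50); 24 h 37 C/5% CO2; Steadylite luminescence after 10 min RT.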
# [8] = at 28.7 µM (top of the series), parasite line A
# [9] = at 28.7 µM (top of the series), parasite line B
# Sequence of Cytochrome P450 3A4 (Homo sapiens) (P08684 whole entry, looked up): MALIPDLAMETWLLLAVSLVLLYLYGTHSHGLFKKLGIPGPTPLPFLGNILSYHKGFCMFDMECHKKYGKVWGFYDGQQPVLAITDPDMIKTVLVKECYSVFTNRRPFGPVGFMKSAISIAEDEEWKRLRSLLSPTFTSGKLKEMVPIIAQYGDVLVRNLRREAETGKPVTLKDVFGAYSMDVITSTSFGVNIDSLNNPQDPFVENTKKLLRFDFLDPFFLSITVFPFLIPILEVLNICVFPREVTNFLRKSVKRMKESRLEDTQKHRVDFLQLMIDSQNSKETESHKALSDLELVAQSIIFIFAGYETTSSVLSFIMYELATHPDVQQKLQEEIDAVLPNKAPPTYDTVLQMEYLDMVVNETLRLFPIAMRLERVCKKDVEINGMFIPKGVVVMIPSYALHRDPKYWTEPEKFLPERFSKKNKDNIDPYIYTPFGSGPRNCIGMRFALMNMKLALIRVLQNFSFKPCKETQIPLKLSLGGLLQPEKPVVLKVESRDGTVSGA
# Sequence of Cytochrome P450 2C9 (Homo sapiens) (P11712 whole entry, looked up): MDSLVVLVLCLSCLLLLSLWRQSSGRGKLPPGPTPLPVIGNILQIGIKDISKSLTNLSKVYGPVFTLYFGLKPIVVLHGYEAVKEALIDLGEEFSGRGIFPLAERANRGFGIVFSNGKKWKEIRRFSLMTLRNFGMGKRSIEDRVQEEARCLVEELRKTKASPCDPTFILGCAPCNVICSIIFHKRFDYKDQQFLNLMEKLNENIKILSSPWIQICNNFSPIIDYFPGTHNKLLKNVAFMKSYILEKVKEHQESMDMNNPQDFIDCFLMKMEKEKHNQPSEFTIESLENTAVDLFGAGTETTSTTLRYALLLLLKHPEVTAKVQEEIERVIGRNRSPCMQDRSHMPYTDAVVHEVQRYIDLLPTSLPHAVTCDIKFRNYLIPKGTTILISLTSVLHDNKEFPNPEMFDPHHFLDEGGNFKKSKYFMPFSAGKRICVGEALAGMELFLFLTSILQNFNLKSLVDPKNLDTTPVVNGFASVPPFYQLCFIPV
# Sequence of ATP-dependent 6-phosphofructokinase (Trypanosoma brucei brucei) (O15648 whole entry, looked up): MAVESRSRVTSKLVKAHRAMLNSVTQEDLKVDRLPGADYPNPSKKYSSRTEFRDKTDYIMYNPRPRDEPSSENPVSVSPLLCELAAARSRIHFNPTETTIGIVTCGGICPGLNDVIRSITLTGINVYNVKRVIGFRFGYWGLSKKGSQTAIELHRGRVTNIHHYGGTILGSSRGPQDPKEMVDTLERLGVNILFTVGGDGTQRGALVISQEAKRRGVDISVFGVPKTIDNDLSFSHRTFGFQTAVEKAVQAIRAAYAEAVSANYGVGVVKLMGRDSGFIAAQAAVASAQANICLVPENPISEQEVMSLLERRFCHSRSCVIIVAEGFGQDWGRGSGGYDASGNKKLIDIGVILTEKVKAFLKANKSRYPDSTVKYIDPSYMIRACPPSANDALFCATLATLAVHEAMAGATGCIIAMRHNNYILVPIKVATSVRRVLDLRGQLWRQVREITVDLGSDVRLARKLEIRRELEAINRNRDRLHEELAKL
# Sequence of Lysosomal acid glucosylceramidase (Homo sapiens) (P04062 whole entry, looked up): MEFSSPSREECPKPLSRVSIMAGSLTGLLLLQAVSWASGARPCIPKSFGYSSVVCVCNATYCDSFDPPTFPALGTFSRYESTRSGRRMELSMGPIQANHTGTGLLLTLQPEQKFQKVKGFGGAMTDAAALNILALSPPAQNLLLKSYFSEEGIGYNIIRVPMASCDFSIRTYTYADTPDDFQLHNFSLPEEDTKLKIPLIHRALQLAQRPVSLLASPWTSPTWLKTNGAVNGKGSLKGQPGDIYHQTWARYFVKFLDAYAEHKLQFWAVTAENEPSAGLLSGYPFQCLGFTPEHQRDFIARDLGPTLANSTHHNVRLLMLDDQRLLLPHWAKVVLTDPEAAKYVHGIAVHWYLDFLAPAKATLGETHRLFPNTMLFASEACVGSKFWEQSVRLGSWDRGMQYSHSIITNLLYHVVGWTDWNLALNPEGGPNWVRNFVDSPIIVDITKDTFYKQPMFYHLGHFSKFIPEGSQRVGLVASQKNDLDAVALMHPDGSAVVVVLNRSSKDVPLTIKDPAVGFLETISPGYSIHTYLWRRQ
smiles,measurement,setting,value
O=[N+]([O-])c1ccc(CSc2ncnc3c2ncn3[C@@H]2O[C@@H](CO)[C@@H](O)[C@H]2O)cc1,Potency,[1],inactive
CC(C)(C)c1ccc([C@@H](O)CCCN2CCC(C(O)(c3ccccc3)c3ccccc3)CC2)cc1,activation,[2],18.6%
COc1cc(N=Nc2cccc(S(N)(=O)=O)c2)c2ccccc2c1N,Potency,[3],> 11.4 µM
COc1ccc(-c2csc3c2[N+]2=CCC=C2C3=O)cc1,Potency,[3],> 11.4 µM
same,activation,[2],4.84%
COc1ncc2nc(-c3cc(F)cc(F)c3)c(=O)n(CCc3ccccc3)c2n1,Potency,[3],> 11.4 µM
C[N+]1(C)[C@@H]2CC(OC(=O)[C@@H](CO)c3ccccc3)C[C@@H]1[C@H]1O[C@H]12 (stereo partly specified),Potency,[3],> 11.4 µM
same,outcome,[4],inactive
same,"activity, negative = inhibition",[5]; [8],5.68%
same,"activity, negative = inhibition",[5]; [9],-7.21%
same,Potency,AS120,inactive
same,Potency,ATS189,inactive
same,Potency,CP185,inactive
same,Potency,CP191,inactive
same,Potency,CP192,inactive
same,Potency,CP201,inactive
same,Potency,CP247,inactive
same,Potency,DFO2036,inactive
same,Potency,DIV30,inactive
same,Potency,P94_40,inactive
same,Potency,PC49,inactive
same,Potency,TAB113,inactive
same,Potency,W2,inactive
CC(C)c1ccc(O)c(O)c(=O)c1 (tested in a mixture with another compound),Potency,[3],> 11.4 µM
O=C1C=C(N2CCN(c3ccccn3)CC2)C(=O)c2c(O)ccc(O)c21,Potency,[3],> 11.4 µM
N=c1ccn2c(n1)O[C@@H]1[C@@H](O)[C@H](CO)O[C@H]12,Potency,[1],inactive
COc1cc2c(cc1OC)[C@H](c1ccccc1)CN(C)CC2,Potency,[1],inactive
O=C1OC(=O)[C@@H]2[C@@H]1[C@@H]1CC[C@H]2O1,Potency,[6],inactive
N#CCCn1c(=O)c(-c2ccccc2)nc2cnc(N3CCNCC3)nc21,Potency,[3],> 11.4 µM
same,Potency,[2],3.16 µM (active)
CC(=O)N1CCN(c2ccc(OC[C@@H]3CO[C@@](Cn4ccnc4)(c4ccc(Cl)cc4Cl)O3)cc2)CC1,outcome,[4],inactive
same,"activity, negative = inhibition",[5]; [8],-14.8%
same,"activity, negative = inhibition",[5]; [9],-14.2%
same,Potency,AS120,inactive
same,Potency,ATS189,inactive
same,Potency,CP185,inactive
same,Potency,CP191,inactive
same,Potency,CP192,inactive
same,Potency,CP201,inactive
same,Potency,CP247,inactive
same,Potency,DFO2036,inactive
same,Potency,DIV30,inactive
same,Potency,P94_40,inactive
same,Potency,PC49,inactive
same,Potency,TAB113,inactive
same,Potency,W2,inactive
CC(CO)(CO)N=Cc1cc(I)cc(I)c1O,Potency,[3],> 11.4 µM
Nc1ncnc2c1ncn2[C@@H]1CCCO1,Potency,[6],inactive
same,activation,[2],-13.1%
CSc1nc(N)c2ncn([C@@H]3O[C@@H](COP(=O)(O)OP(=O)(O)OP(=O)(O)O)[C@@H](O)[C@H]3O)c2n1,Potency,[6],inactive
same,Potency,[1],inactive
Cc1ccccc1N1CCN(S(=O)(=O)C[C@@]23CC[C@H](C[C@H]2NC(=O)[C@@H](N)CCS(C)(=O)=O)C3(C)C)CC1,Potency,[1],3.16 µM (active)
O=C(O)CCCC[C@H]1CCSS1,Potency,[6],inactive
C(=C/c1ccccc1)/CN1CCN(C(c2ccccc2)c2ccccc2)CC1,outcome,[4],inactive
same,"activity, negative = inhibition","[5]; at 12.8 µM (top of the series), parasite line A",1.36%
same,Potency,AS120,inactive
same,Potency,ATS189,inactive
same,Potency,CP185,inactive
same,Potency,CP191,inactive
same,Potency,CP192,inactive
same,Potency,CP201,inactive
same,Potency,CP247,inactive
same,Potency,DFO2036,inactive
same,Potency,DIV30,inactive
same,Potency,P94_40,inactive
same,Potency,PC49,inactive
same,Potency,TAB113,inactive
same,Potency,W2,5.1 µM (active)
Cc1cc(O)c(C(C)C)cc1C1(c2cc(C(C)C)c(O)cc2C)OC(=O)c2ccccc21,Potency,[3],> 11.4 µM
COC(=O)CC[C@@H](C)[C@@H]1CC[C@@H]2[C@@H]3CC[C@H]4C[C@@H](O)CC[C@@]4(C)[C@@H]3CC[C@]21C,Potency,[3],> 11.4 µM
CN1CCc2cc(Cl)c(O)cc2[C@H](c2ccccc2)C1,Potency,[1],inactive
same,activation,[2],-21.3%
Cc1ccc(CCCC(=O)O)cc1C,Potency,[3],> 11.4 µM
CC(C)[C@@H]1NC(=O)[C@H](CCCCN)NC(=O)[C@H](Cc2c[nH]c3ccccc23)NC(=O)[C@H](Cc2ccc(O)cc2)NC(=O)[C@H](C)N(C)C(=O)[C@H](Cc2ccccc2)NC1=O,Potency,[1],3.98 µM (active)
CN(C)C(=O)/N=N\C(=O)N(C)C,Potency,[7],10 µM (active)
Oc1ccc([C@@H]2CNCc3sccc32)cc1O,Potency,[7],12.6 µM (active)
Cc1cccc(C)c1OC[C@@H](N)C(C)C,activation,[2],-2.64%
O=C(O)/C=C\c1cnc[nH]1,activation,[2],-4.56%
O=C1O/C(=C\Br)CC[C@@H]1c1cccc2ccccc12,Potency,[7],10 µM (active)
Nc1ccc(CCNc2ncnc3c2ncn3[C@@H]2O[C@@H](CO)[C@H](O)[C@@H]2O)cc1,activation,[2],0.683%
O=[N+]([O-])c1ccc(Nc2nc3ccccc3s2)cc1,Potency,[6],1.26 µM (active)
CSC(N)=NCCC[C@@H](N)C(=O)O,Potency,[7],3.16 µM (active)
CCNC(=O)[C@@H]1O[C@@H](n2cnc3c(NCc4ccccc4)ncnc32)[C@@H](O)[C@H]1O,Potency,[6],inactive
N[C@@H](C(=O)O)[C@@H]1C[C@H]1C(=O)O,Potency,[6],inactive
C=C1CC[C@H](O)C/C1=C/C=C1\CCC[C@]2(C)[C@H]1CC[C@H]2[C@@H](C)CCCC(C)C,activation,[2],-0.192%
CN1C[C@@H](O)[C@@H](O)[C@@H](O)[C@@H]1CO,Potency,[6],inactive
same,activation,[2],11.9%
N[C@H](Cc1ccc(O)c(I)c1)C(=O)O,Potency,[6],inactive
c1ccc(C[C@@H](Nc2cccnc2)c2ccccc2)cc1,Potency,[1],3.16 µM (active)
N#CCCn1c(=O)c(CCc2ccccc2)nc2cnc(Oc3ccccc3)nc21,Potency,[1],2.51 µM (active)
CN(CCc1ccccn1)c1ccc2c(c1)Cc1ccccc1-2,Potency,[1],2.51 µM (active)
CCCCC[C@@H](O)[C@@H]1C(=O)O[C@@H](C)[C@@H](O)\C=C/C=C\C=C/C=C\C=C(\C)[C@H](O)C[C@H](O)C[C@H](O)C[C@H](O)C[C@H](O)C[C@H](O)C[C@@H]1O,Potency,[6],inactive
Cc1sc2ccccc2[n+]1CCC(=O)O,activation,[2],-2.73%
CCN1/C(=C\C(C)=O)Sc2ccc(OC)cc21,Potency,[6],inactive
C[C@]1(c2ccccc2)O[C@@H]2C[C@@H]3[C@@H]4CCC5=CC(=O)C=C[C@@]5(C)[C@]4(F)[C@H](O)C[C@]3(C)[C@@]2(C(=O)CO)O1,Potency,[1],3.16 µM (active)
O=c1[nH]c2[nH]c(=S)[nH]c(=S)c2[nH]1,Potency,[6],1.26 µM (active)
